Bioassay records: PubChem BioAssay, National Center for Advancing Translational Sciences (NCATS)
The list is not random: actives were taken first. Their share in the collection is about 8.8%.
Lamin A splicing – LMNA splicing modulation. HeLa LMNA splicing GFP/RFP minigene ratio, 48 h. Potency, µM (series often up to 46.1 µM), actives largely listed as inhibitors. 200,000 compounds, 0.01% hits; active means well fitted inhibition curve with a large enough effect in the signal ratio, with a control signal flat, not every such curve was filed as active; inconclusive means small, poorly fitted or top-dose-only effect, or effect the other way, or a change in a side signal; the % refers to the signal ratio
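Read-out is the ratio of GFP to DsRed2 object intensity, acquired by 488 nm laser-scanning cytometry on HeLa lamin A-EGFP minigene reporter cells. Compound incubation 48 hrs at 37 °C in Opti-MEM with 2% FBS; DMSO 0.5% final.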
HTT ATP protect – Huntington cell model cytoprotection by ATP luminescence; PC12 HTT-Q103 induced, cytoprotection, ATP luminescence, 40 h; Potency, µM (titrated, usually from 56.4 µM), usual class: activators; 230,000 compounds, 0.14% hits; further: nearly all actives have a fitted effect of over 45% in size
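Stable PC12 Q103-GFP cells in serum-supplemented, phenol red-free DMEM; induction by tebufenozide at 100 nM final; compound dose series; cell viability quantified luminescently from ATP.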
HTT aggregate – reduces HttQ103-GFP aggregates in PC12 cells; PC12 HttQ103-GFP aggregates, Acumen cytometry, 40 h; Potency, µM (series often up to 46.1 µM), hits mostly inhibitors; 220,000 compounds, 1.1% hits; AID 1688; further: nearly all actives have a fitted effect of over 60% in size
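Using laser scanning cytometry, GFP-positive aggregates were counted after lysis of PC12 cells induced with 100 nM tebufenozide to express HTT exon 1 Q103–GFP. Compounds were tested in titration.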
ALDH1A1 inh – blocks purified human ALDH1A1 activity; P00352; Purified ALDH1A1, NADH fluorescence, propionaldehyde substrate; Potency, µM (highest dose often 75.3 µM), most hits filed as inhibitors; 220,000 compounds, 7.3% hits; active means well fitted inhibition curve with a large enough effect, not every such curve was filed as active; inconclusive means small, poorly fitted or top-dose-only effect, or another doubt; inactive means no such curve, though single readings can be large or run the other way
Target sequence (P00352 whole entry, looked up): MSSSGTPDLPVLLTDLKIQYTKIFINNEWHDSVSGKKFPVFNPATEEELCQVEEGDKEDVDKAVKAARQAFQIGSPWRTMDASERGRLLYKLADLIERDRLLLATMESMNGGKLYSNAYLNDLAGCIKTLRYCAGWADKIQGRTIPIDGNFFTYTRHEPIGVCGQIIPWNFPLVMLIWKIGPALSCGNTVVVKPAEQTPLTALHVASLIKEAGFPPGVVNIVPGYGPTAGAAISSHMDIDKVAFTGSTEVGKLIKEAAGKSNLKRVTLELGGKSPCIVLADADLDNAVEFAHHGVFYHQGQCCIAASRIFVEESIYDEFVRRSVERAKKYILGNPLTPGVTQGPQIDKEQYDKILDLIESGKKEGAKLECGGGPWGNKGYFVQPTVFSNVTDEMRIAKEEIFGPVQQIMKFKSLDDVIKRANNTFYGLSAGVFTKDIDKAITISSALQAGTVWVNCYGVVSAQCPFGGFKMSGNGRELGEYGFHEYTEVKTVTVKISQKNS
HPGD block – inhibitors of human 15-hydroxyprostaglandin dehydrogenase (HPGD). P15428. purified HPGD, NADH fluorescence kinetic, PGE2 substrate. Potency, µM, hits mostly inhibitors. 150,000 compounds, 4.3% hits; active means well fitted inhibition curve with a large enough effect, not every such curve was filed as active; inconclusive means small, poorly fitted or top-dose-only effect, or another doubt; inactive means no such curve, though single readings can be large or run the other way
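NADH formation kinetics: reaction with 30 uM PGE2 and 1 mM NAD+ (final), 20 nM enzyme, Tris-HCl pH 8 with Tween 20, after 15 min compound preincubation at room temperature. Fluorescence change, last versus first of five reads.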
Of the large screens only hits and unclear results are named; the others gave an inactive call. Unless noted, the call rests on the fitted dose curve; in most records, active means well fitted curve in the direction sought with a large enough effect; inconclusive means small, poorly fitted or top-dose-only effect, or another doubt; inactive means no such curve, though single readings can be large; an effect the other way counts as inactive or inconclusive.

COc1cccc(Nc2ncc3ncc(=O)n(C)c3n2)c1	none (no result: HTT aggregate, HPGD block)
CCn1cc(C(=O)Nc2ccccc2)c(=O)c2ccc(C)nc21	none (no result: HPGD block)
Nc1ncnc2c1ncn2[C@H]1O[C@@H](CSCC[C@@H](N)C(=O)O)[C@H](O)[C@@H]1O	none (no result: Lamin A splicing, HTT aggregate, HPGD block)
CCC(c1nnnn1CCc1ccccc1)N1CCN(C(=O)c2ccco2)CC1 (stereo unspecified)	ALDH1A1 inh inconclusive
O=C(NN=C1CCCCCC1)c1cn(-c2ccccc2)nc1-c1ccccc1	ALDH1A1 inh 3.55µM
COc1ccc(Cc2nnc(NC(=O)c3cccc([N+](=O)[O-])c3)s2)cc1	Lamin A splicing inconclusive
Cc1cc(O)cc(O)c1C(=O)OC1(C)C(=O)C=C2C=C(/C=C/CO)OC=C2C1=O (stereo unspecified)	ALDH1A1 inh 22µM (no result: Lamin A splicing, HTT aggregate)
CCn1cc(C(=O)OCC(=O)c2cc(C)n(-c3ccc(OC(F)F)cc3)c2C)c(=O)c2ccc(C)nc21	ALDH1A1 inh 10µM
Cc1cccc(-n2c(C)cc(/C=N\NC(=O)c3ccco3)c2C)c1	ALDH1A1 inh inconclusive (no result: HPGD block)
O=[N+]([O-])c1ccccc1S(=O)(=O)NCCc1ccncc1	ALDH1A1 inh 17.8µM (no result: HPGD block)
COc1ccc(NC(=O)CC2Nc3cc(C)c(C)cc3NC2=O)c([N+](=O)[O-])c1 (stereo unspecified)	none (no result: Lamin A splicing, HPGD block)
Cc1nc2nc(-c3ccccc3)[nH]n2c(=O)c1C	none
COC(=O)C/C=C1\c2ccc3c(c2[C@@H](OC)[C@@H]1C)OCO3	HTT ATP protect inconclusive (no result: Lamin A splicing, HTT aggregate)
COc1ccc(C(=O)Nc2cc(C)on2)cc1S(=O)(=O)N1CC(c2ccccc2)CC1=O (stereo unspecified)	none (no result: HPGD block)
CN1C(=O)C2(Oc3ccccc3C3CC(c4ccccc4)=NN32)c2ccccc21 (stereo unspecified)	Lamin A splicing inconclusive, ALDH1A1 inh 25µM
CC(=O)Nc1ccc(OCC(O)Cn2c3ccccc3c3ccccc32)c(C)c1 (stereo unspecified)	Lamin A splicing inconclusive, HPGD block 25µM
COc1ccc2c(c1)O[C@@H](c1ccc3c(c1)OCO3)[C@H](OC(=O)NCCOc1ccccc1)C2=O	none (no result: Lamin A splicing, HTT aggregate)
CC(=O)Nc1ccc(S(=O)(=O)N[C@H](C(=O)O)C(C)C)cc1	ALDH1A1 inh 10µM
CS(=O)(=O)N1CCc2cc(-c3csc(NCC4CCCO4)n3)ccc21 (stereo unspecified)	ALDH1A1 inh 14µM, HPGD block 40µM
COC(=O)C1=C(C(=O)OC)C(c2cc(Cl)ccc2O)c2sc(=O)[nH]c2S1 (stereo unspecified)	ALDH1A1 inh 32µM, HPGD block 20µM
O=C1C=C(Nc2ccccc2C(=O)O)c2ccccc2C1=O	none (no result: Lamin A splicing, ALDH1A1 inh, HPGD block)
O=C(CNc1ccccc1)Nc1ccc(F)cc1	Lamin A splicing inconclusive, ALDH1A1 inh 14.1µM
CN(C)c1ccc(-c2nccc(NCc3cccs3)n2)cc1	Lamin A splicing inconclusive, ALDH1A1 inh inconclusive (no result: HTT aggregate, HPGD block)
CCOc1ccc(CCNC(=O)c2cnc3c(-c4ccc(F)cc4)c(C)nn3c2C)cc1OCC	none (no result: HTT ATP protect, HTT aggregate, ALDH1A1 inh, HPGD block)
CCNc1nc(NC(C)C)nc(N(C#N)CCOc2ccc(Cl)cc2Cl)n1	HTT aggregate 35µM
COc1ccc([N+](=O)[O-])cc1NC(=O)C(C)c1ccccc1 (stereo unspecified)	none
Cc1cc(C)cc(NC(=O)CN2CCCN(S(=O)(=O)c3ccc(Br)s3)CC2)c1	Lamin A splicing inconclusive, ALDH1A1 inh inconclusive
CN(c1ccccc1)c1ccc(/C=N/N2CCOCC2)cc1	none (no result: HTT ATP protect)
COc1ccc(O)c(C(=O)c2cnc3c(c2)c(=O)[nH]c(=O)n3C)c1	HPGD block 28.2µM
COc1ccccc1-c1ccc2ncnc(N(C)C)c2c1	Lamin A splicing inconclusive, HPGD block 14.1µM (no result: HTT aggregate)
O=C(CC1(O)C(=O)Nc2cc(Cl)cc(Cl)c21)c1ccncc1 (stereo unspecified)	ALDH1A1 inh 13µM
CC1CC(NC(=O)c2cnc3n(c2=O)CCS3)CC(C)(C)C1 (stereo unspecified)	none (no result: Lamin A splicing, ALDH1A1 inh, HPGD block)
